In PubChem BioAssay (EPA / NIEHS):
Activity calls are given as the source filed them. Rule for the calls: active = hit-call score of the fitted dose curve at least 0.9, where 1 is the maximum; inactive = score below 0.9.

assay: CCTE_Shafer_MEA_acute_burst_number: CCTE's Neural Acute Assay for Single-Electrode Bursts, Shafer Lab (AID 2284013)
Description: CCTE_Shafer_MEA_acute assay is conducted using Axion Biosystems 48 well microelectrode array (MEA) plates and Maestro recording system. Each well of the MEA plate contains a grid of 16 microelectrodes embedded in the culture surface. Electrically active cells, such as neurons, can be cultured over the electrodes, and electrical activity in these cells can be recorded extracellularly. The spontaneous firing of neurons is captured from each electrode on a microsecond timescale providing both temporally and spatially precise data. […] The CCTE_Shafer_MEA_acute assay uses primary cultures of rat cortical neurons. As these cultures mature over time, neural networks develop functional activity and form cohesive networks in which electrical activity can be highly coordinated. Baseline 40-minute recordings are made on days post-plating 13 or 15, followed by a secondary 40-minute recording after chemical exposure.CCTE_Shafer_MEA_acute_burst_number is a component of the CCTE_Shafer_MEA_acute assay. It measures the total number of single-electrode bursts (temporally-clustered groups of action potential firing) during a recording in a microelectrode array (MEA) using Axion Biosystems Maestro 768 channel amplifier with the AxIS adaptive spike detector. The recordings before and after chemical treatment are used to calculate a percent change in the burst number in each well.Data from the assay component CCTE_Shafer_MEA_acute_burst_number was analyzed into 1 assay endpoint. This assay endpoint, CCTE_Shafer_MEA_acute_burst_number, was analyzed in the negative analysis fitting direction relative to DMSO as the negative control and baseline of activity. Using a type of functional reporter, gain or loss-of-signal activity can be used to understand electrical activity.
Spontaneous activity in the cortical cultures was recorded using an Axion Biosystems Maestro 768 channel amplifier and Axion Integrated Studios (AxIS) v1.8 (or later) software. The amplifier recorded from all channels simultaneously (gain = 1200 x; sampling rate = 12.5 kHz/channel): raw signals were filtered with a Butterworth band-pass filter (300-5000 Hz), which filters out slower local field potentials leaving only fast potentials, i.e., "spikes", arising from extracellular currents associated with action potentials (Pine 2006; Wheeler and Nam 2011). On-line spike detection of filtered signals was conducted with the AxIS adaptive spike detector, using a threshold of 8x the root mean squared (rms) noise on each channel. Any electrodes with rms noise levels greater than 5 uV were grounded (e.g., no data were recorded). Once grounded, an electrode was grounded for the duration of the experiment. All recordings were conducted at 37 C. Wells were deemed usable if on the day of the exposure >/= 10 electrodes were active (defined as >/= 5 spikes/min). On DIV 13 or 15, a minimum of three wells from one cortical culture preparation were treated with each compound (0.03-40 uM). Prior to recording baseline activity, each mwMEA plate was placed in the Maestro at 37 C and allowed to sit for 20 min while firing rates stabilized. Baseline activity (40 min) was recorded before the addition of each compound. An additional 40 min of spontaneous activity was recorded in the presence of each compound. Changes in network parameters relative to baseline were assessed following compound treatment.

Row | Compound | outcome | AC50
1 | O=c1[nH]sc2ccccc12 | inactive | 
2 | C[C@]12CC[C@@H]3c4ccc(O)cc4CC[C@H]3[C@@H]1CC[C@H]2O | inactive | 
3 | OC12N=C(c3ccccc3)SC1Cc1cc(Cl)ccc12 (stereo unspecified) |  | 6.49 µM (active)
4 | CN(C)C(=O)C1(N2CCCCC2)CCN(CC[C@@]2(c3ccc(Cl)c(Cl)c3)CN(C(=O)c3ccccc3)CCO2)CC1 |  | 2.11 µM (active)
5 | Cc1cc2c(cc1C(F)(F)F)N(C(=O)Nc1ccc(Oc3cccnc3C)nc1)CC2 | inactive | 
6 | CCCCCCCCCCCCO | inactive | 
7 | O=C(O)c1ccccc1-n1cc(C(=O)O)c(=O)c2cc(Nc3c(F)cc(F)cc3Cl)c(Cl)cc21 | inactive | 
8 | COc1cccc([C@H](O)C2CCN(CCc3ccc(F)cc3)CC2)c1OC |  | 2.88 µM (active)
9 | CN1C(=O)CC[C@H]1c1cccnc1 | inactive | 
10 | Cc1cn([C@H]2C[C@H](N=[N+]=[N-])[C@@H](CO)O2)c(=O)[nH]c1=O | inactive | 
11 | CC(C)(c1cc(Br)c(O)c(Br)c1)c1cc(Br)c(O)c(Br)c1 | inactive | 
12 | CC1=CC(=O)/C(=C(/C)O)C(=O)O1 | inactive | 
13 | Clc1ccccc1C(c1ccccc1)(c1ccccc1)n1ccnc1 |  | 3.26 µM (active)
14 | CCN(CC)C(=O)c1cc(S(=O)(=O)Cc2ccccc2)c(N2CCC(c3ccccc3)CC2)cc1N(CC)CCN(C)C | inactive | 
15 | CCN(Cc1cccc(S(=O)(=O)O)c1)c1ccc(C(=C2C=CC(=[N+](CC)Cc3cccc(S(=O)(=O)O)c3)C=C2)c2ccccc2S(=O)(=O)[O-])cc1 | inactive | 
16 | CCCCCCCCOC(=O)c1cc(O)c(O)c(O)c1 |  | 4.91 µM (active)

Row | Compound | outcome | AC50
17 | CN(C[C@@H](CC[N+]12CCC(C3CCCCC3)(CC1)CC2)c1ccc(Cl)c(Cl)c1)C(=O)c1cc(C(F)(F)F)cc(C(F)(F)F)c1 |  | 0.249 µM (active)
18 | CO[C@H]1/C=C/O[C@@]2(C)Oc3c(C)c(O)c4c(O)c(c(/C=N/N5CCN(C)CC5)c(O)c4c3C2=O)NC(=O)/C(C)=C\C=C\[C@H](C)[C@H](O)[C@@H](C)[C@@H](O)[C@@H](C)[C@H](OC(C)=O)[C@@H]1C | inactive | 
19 | CC(O)CC(C)(C)O (stereo unspecified) | inactive | 
20 | COc1cc(C(=O)NC2CCN(C)CC2)ccc1Nc1ncc2c(n1)N(C1CCCC1)CC(F)(F)C(=O)N2C | inactive | 
21 | CCCCOC(=O)c1ccc(O)cc1 | inactive | 
22 | CC(=O)N1CCN(c2ccc(OC[C@H]3CO[C@](Cn4ccnc4)(c4ccc(Cl)cc4Cl)O3)cc2)CC1 | inactive | 
23 | Cc1c2ccccc2c(C)c2c1ccc1ccccc12 | inactive | 
24 | CC/C(=C(/CC)c1ccc(O)cc1)c1ccc(O)cc1 | inactive | 
25 | CC(C)(C)c1cc(/C=C2\SC(N)=NC2=O)cc(C(C)(C)C)c1O | inactive | 
26 | CN(C)c1ccc(C(=C2C=CC(=[N+](C)C)C=C2)c2ccc(N(C)C)cc2)cc1 |  | 0.348 µM (active)
27 | c1ccc2n[nH]nc2c1 | inactive | 
28 | NCc1cccc(C2CCN(C(=O)c3ccc(C#Cc4ccccc4F)o3)CC2)c1 |  | 8.95 µM (active)
29 | NC(=O)c1nc(-c2cccc(-c3cc(F)ccc3OCC(F)(F)C(F)(F)F)c2)n[nH]1 |  | 0.446 µM (active)
30 | O=C1O[C@H]([C@@H](O)CO)C(O)=C1O | inactive | 
31 | CC[C@@H]1C[C@H](N(Cc2cc(C(F)(F)F)cc(C(F)(F)F)c2)C(C)=O)c2cc(C(F)(F)F)ccc2N1C(=O)OC(C)C | inactive | 
